From PubChem BioAssay
Compounds with a hit are over-represented: about 1.1% of the library has one in this group of screens.
3CLpro inhibitor: SARS-CoV 3CLpro protease inhibition; 0.14% of 290,000 active; recombinant SARS-CoV 3CLpro, quenched FRET peptide cleavage; inhibition, % at 6 µM; P0C6X7; in the data active means inhibition above about 12%
MazF activator: increases E. coli MazEF RNase cleavage of RNA | P0AE70 | FAM/BHQ RNA-DNA oligo cleavage fluorescence, 5 h | activation, % at 20 µM | 0.32% of 350,000 active; in the data active means activation above about 50%
Target sequence (P0AE70 whole entry, looked up): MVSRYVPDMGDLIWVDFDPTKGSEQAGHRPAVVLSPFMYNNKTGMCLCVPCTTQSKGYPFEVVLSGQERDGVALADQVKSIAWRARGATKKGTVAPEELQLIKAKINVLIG
PfHsp40 rescue: rescue of PfHsp40-mediated yeast toxicity; S. cerevisiae expressing PfHsp40, growth rescue, ATP luminescence; growth rescue, % at 12.5 µM; 0.68% of 340,000 active; in the data active means growth rescue above about 28%, passing the limit was not always enough;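 further: yeast W303a lacking pdr1 and pdr3 grown in galactose medium; growth measured after three days at 30 °C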
Y pestis TopoI: inhibitors of Yersinia pestis topoisomerase I; Y. pestis Topo-I cleavage product accumulation, plate reader; activity, % at 10 µM; 0.064% of 360,000 active; in the data active means activity above about 50%, passing the limit was not always enough
BioA inh: inhibitors of Mycobacterium tuberculosis BioA enzyme. purified M. tuberculosis BioA enzyme, plate reader. inhibition, % at 9.99 µM. 0.096% of 360,000 active. AID 602481; in the data active means inhibition above about 40%
BJeLR lethal: kills HRASV12-expressing BJeLR cells | BJeLR (HRASV12) viability, CellTiter-Glo ATP luminescence, 48 h | inhibition, % (concentration not given with the values) | 0.17% of 300,000 active; in the data active means inhibition above about 50%
Starred values were filed as active, the others as inactive.

Cc1[nH]c2ccccc2c1N=Nc1ccc(F)cc1 was read as 3CLpro inhibitor 4, MazF activator -11, PfHsp40 rescue 12, Y pestis TopoI -1 and BJeLR lethal 5.
For Cc1ccc(-c2cc(-c3ccc(C)cc3)[n+](-c3ccc(C(=O)[O-])cc3)c(-c3ccc(C)cc3)c2)cc1 the results were MazF activator 20, PfHsp40 rescue 2, Y pestis TopoI 13, BioA inh 6 and BJeLR lethal 78*.
For CCC[C@@H](CNC)NC[C@H](Cc1ccccc1)NCCCCc1ccccc1 the results were 3CLpro inhibitor 0, MazF activator 16, PfHsp40 rescue -1, Y pestis TopoI -6, BioA inh -3 and BJeLR lethal 5.
`CNc1nc(-c2ccccc2)cc(C(F)(F)F)c1C#N` gave 3CLpro inhibitor -7, MazF activator 400*, PfHsp40 rescue 1, Y pestis TopoI 0, BioA inh -1 and BJeLR lethal 4.
O=C(Nc1ccc2c(c1)[C@H]1C[C@H](CC(=O)N3CCOCC3)O[C@@H](CO)[C@H]1O2)Nc1ccccc1F was read as BioA inh 0.
Screening COc1cc2c(C#N)c(N3CCc4ccccc4C3)nc(N)c2c(N)n1 returned 3CLpro inhibitor -14, MazF activator 62*, PfHsp40 rescue -1, Y pestis TopoI -3, BioA inh 1 and BJeLR lethal 2.
For COc1ccc(N/N=C(/N=Nc2nc(C)cc(=O)[nH]2)c2ccccc2)cc1 the results were 3CLpro inhibitor 4, MazF activator 1, PfHsp40 rescue -2, Y pestis TopoI 6 and BJeLR lethal 67*.
Cc1ccc(NCc2nnc(SCC(=O)c3ccc4c(c3)OCCO4)o2)c(C)c1 was read as 3CLpro inhibitor -9, MazF activator 52*, PfHsp40 rescue 1, Y pestis TopoI 19, BioA inh -1 and BJeLR lethal 9.
Oc1c(CNc2ccccc2)cc(COCc2ccccc2)c2cccnc12 was read as MazF activator -3, PfHsp40 rescue 53*, Y pestis TopoI 2 and BioA inh 3.
`O=C(Cc1cccnc1)N1[C@@H](CO)[C@@H]2c3ccccc3NC[C@@H]21` gave BioA inh -2.
Screening CCCC(=O)Nc1ccc2c(c1)C(=O)N(C)C[C@@H](OC)[C@@H](C)CN(C(=O)C1CCCC1)[C@@H](C)CO2 returned BioA inh -1.
COc1cccc(/C=N/NC(=O)c2nc(-c3ccccc3)cc(-c3ccccc3)n2)c1O was read as 3CLpro inhibitor 0, MazF activator 4, PfHsp40 rescue 254*, Y pestis TopoI 33, BioA inh -1 and BJeLR lethal -7.
Screening CSc1ccc(OCC(=O)Nc2ccc(N3CCOCC3)c(Cl)c2)cc1 returned 3CLpro inhibitor 1, MazF activator -237, PfHsp40 rescue -2, Y pestis TopoI 15, BioA inh 0 and BJeLR lethal 4.
O=C(COc1c(F)c(F)c(C(F)(F)F)c(F)c1F)Nc1ccc(N2CCOCC2)c(Cl)c1 was read as 3CLpro inhibitor 2, MazF activator -3, PfHsp40 rescue 30*, Y pestis TopoI -5, BioA inh -1 and BJeLR lethal 2.
Screening CC(=O)Nc1cccc(C(=O)/C=C/c2ccc(N(C)C)cc2)c1 returned 3CLpro inhibitor -1, MazF activator 145*, PfHsp40 rescue 0, Y pestis TopoI -6 and BJeLR lethal 4.
For N#Cc1c(NC(=O)/C=C/c2ccco2)sc2c1CCCC2 the results were 3CLpro inhibitor 3, MazF activator -4, PfHsp40 rescue 0, Y pestis TopoI 2 and BJeLR lethal 56*.
For Cc1cccc(-c2ccc([C@@H]3[C@@H](CO)N4CCCCN(S(=O)(=O)c5cn(C)cn5)C[C@@H]34)cc2)c1 the results were BioA inh 6.
`O=C1CSC(=S)N1N=Cc1c(O)ccc2ccccc12` gave MazF activator 590*, PfHsp40 rescue 1 and Y pestis TopoI -17.
Screening O=C(c1ccc(F)cc1)N1C[C@H]2[C@@H](c3ccccc31)[C@H](CO)N2C(=O)c1ccc(F)cc1 returned BioA inh 35.
For CCCNC(=O)C[C@H]1C[C@@H]2c3cc(NC(=O)Nc4ccccc4F)ccc3O[C@@H]2[C@H](CO)O1 the results were BioA inh 0.
`CC(C)c1c(C#N)c(N)nc(SCC(=O)c2cc3ccccc3oc2=O)c1C#N` gave 3CLpro inhibitor -1, MazF activator -6, PfHsp40 rescue 0, Y pestis TopoI -2, BioA inh -1 and BJeLR lethal 2.
COc1ccc(-c2cc(=O)oc3c(C)c(OC(=O)c4cccs4)ccc23)cc1 was read as 3CLpro inhibitor 4, MazF activator 109*, PfHsp40 rescue -1 and Y pestis TopoI 12.
Screening O=c1c(Cl)nc2cc(Cl)ccc2n1CCNc1ncc(C(F)(F)F)cc1Cl returned 3CLpro inhibitor 0, MazF activator 24, PfHsp40 rescue -2, Y pestis TopoI -3 and BJeLR lethal 88*.
For Cc1ccc(CONC(=O)c2ccc([N+](=O)[O-])cc2)cc1 the results were MazF activator 0, PfHsp40 rescue 38*, Y pestis TopoI 3 and BioA inh 1.
Screening Cc1noc(C)c1NC(=O)N(C)C[C@H]1Oc2ccc(NS(=O)(=O)c3ccc(F)cc3)cc2C(=O)N([C@@H](C)CO)C[C@@H]1C returned BioA inh -1.
`CNc1ncnc(Sc2nc(N)nc3nc[nH]c23)c1[N+](=O)[O-]` gave MazF activator 6, PfHsp40 rescue 0 and Y pestis TopoI 1.
C[C@H](NC(=O)C[C@H]1CC[C@H](NC(=O)C2CC2)[C@@H](CO)O1)c1ccccc1 was read as BioA inh -3.
For Cc1cc(C(=O)CCl)c(C)n1Cc1ccco1 the results were 3CLpro inhibitor 25*, MazF activator 7, PfHsp40 rescue 0, Y pestis TopoI 16 and BJeLR lethal 8.
Screening Cc1nc(SCC(=O)c2cc3ccccc3oc2=O)c(C#N)c(-c2cccs2)c1C(=O)Nc1ccccc1 returned 3CLpro inhibitor -2, MazF activator 61*, PfHsp40 rescue 2, Y pestis TopoI -4 and BJeLR lethal -2.
